# Measured values: the supplement of paper PMC10646978
# ± gives the standard deviation.
# Key:
# Conditions in all cases: modulator concentration 10 µM
# [1] = test system: RAW-Dual (murine macrophage reporter line); experiment: NF-kB reporter (SEAP) activity fold change vs agonist alone; higher = enhanced NF-kB activity
# Procedure, shortened: (§1)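 In 384-well plates holding 50 000 RAW-Dual murine macrophage reporter cells per well, compound at 10 μM final was pre-incubated for 1 hour at 37 °C, after which a PRR agonist was added overnight. Supernatant SEAP read with QUANTI-Blue at 620 nm absorbance reported NF-κB, and Lucia luciferase read with QUANTI-Luc luminescence reported IRF. Fold change values come from dividing each reporter signal by the mean of agonist-only control wells on the same plate, averaged over replicate plates with propagated errors.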
# [2] = test system: RAW-Dual (murine macrophage reporter line); experiment: IRF reporter (Lucia luciferase) activity fold change vs agonist alone; higher = enhanced IRF activity
# Procedure, shortened: as §1
# [3] = test system: RAW-Dual (murine macrophage reporter line); experiment: viability score (confluency relative to resting cells, overnight) (fraction); higher = more viable, active = viable (0.7 or more)
# Procedure, shortened: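 Compound was added at a final 10 μM to RAW-Dual macrophages in 384-well plates and left overnight. Confluency was imaged with IncuCyte, and two masks were generated in IncuCyte software over all imaged wells. Each viability score is confluency relative to resting cells, and a compound met the cutoff only when both masks were above 70% of resting cells.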
# [4] = agonist: CpG ODN 1826 0.5 ug/mL
SMILES,"NF-kB reporter [1, 4]",NF-kB reporter ([1]; agonist: LPS 0.1 ug/mL),NF-kB reporter ([1]; agonist: MPLA […]),IRF reporter ([2]; agonist: 3'3'-cGAMP 10 ug/mL),IRF reporter ([2]; agonist: LPS 0.1 ug/mL),IRF reporter ([2]; agonist: MPLA […]),viability score [3]
Cc1ccc(N2CC(C(=O)NCC3CCCO3)CC2=O)cc1 (centres undefined),1.02 ± 0.082,0.97 ± 0.099,1.03 ± 0.037,1.03 ± 0.22,1.05 ± 0.051,1.17 ± 0.076,1 (active)
CC(=O)N(C1=C(Nc2ccccc2)C(=O)c2ccccc2C1=O)c1ccccc1,2.44 ± 0.19,1.52 ± 0.098,2.64 ± 0.16,2.12 ± 0.063,5.77 ± 0.43,3.69 ± 0.39,0.334 (inactive)
CCOC(=O)CC(C(=O)OCC)P(=O)(c1ccccc1)c1ccccc1 (centres undefined),0.85 ± 0.048,0.943 ± 0.086,1.02 ± 0.14,0.993 ± 0.061,1.17 ± 0.095,1.15 ± 0.23,1.01 (active)
O=C(NCCCn1ccc2cccnc21)c1nc2ccccc2s1,0.766 ± 0.19,1.04 ± 0.092,1.09 ± 0.07,0.813 ± 0.071,0.942 ± 0.22,1.02 ± 0.15,1 (active)
COc1ccccc1C(=O)Nc1cnc(N2CCN(c3ccccn3)CC2)nc1,0.887 ± 0.038,1.02 ± 0.12,1.2 ± 0.066,0.913 ± 0.086,0.991 ± 0.21,1.12 ± 0.43,0.877 (active)
CCC(=O)Nc1ccc(N2CCCCC2)c(Cl)c1,1.1 ± 0.23,1.14 ± 0.091,1.04 ± 0.1,0.773 ± 0.026,1.41 ± 0.18,1.38 ± 0.28,0.992 (active)
CCOC(=O)N1CCN(C(=O)C2CCN(Cc3ccc(C)o3)CC2)CC1,0.941 ± 0.15,1.04 ± 0.089,0.98 ± 0.08,1.02 ± 0.051,1.26 ± 0.3,1.41 ± 0.3,0.991 (active)
COc1ccc([N+](=O)[O-])cc1NC(=O)c1ccccc1SC,0.656 ± 0.079,0.705 ± 0.14,0.88 ± 0.086,0.945 ± 0.031,1.03 ± 0.23,1.17 ± 0.33,0.987 (active)
CCCCSc1nnc2c(n1)OC(c1cccc(F)c1)Nc1ccc(Br)cc1-2 (centres undefined),1.07 ± 0.18,1.01 ± 0.078,0.951 ± 0.083,0.914 ± 0.036,1.24 ± 0.13,1.13 ± 0.12,1 (active)
Cc1nnc(C(=O)NC(C)(C)c2nc(C(=O)NCc3ccc(F)cc3)c(O)c(=O)n2C)o1,1.08 ± 0.19,1.09 ± 0.13,0.935 ± 0.056,0.878 ± 0.029,1.27 ± 0.15,0.988 ± 0.076,0.992 (active)
Cn1nccc1-c1ccc(CNC(=O)c2cc(Br)cs2)cn1,1.02 ± 0.082,0.974 ± 0.078,1.16 ± 0.12,1.03 ± 0.032,1.35 ± 0.17,1.53 ± 0.23,1 (active)
Clc1ccc(C2C=C(c3ccccc3)Nc3ncnn32)cc1 (centres undefined),1.08 ± 0.11,0.939 ± 0.091,0.986 ± 0.057,0.886 ± 0.17,1.1 ± 0.097,0.945 ± 0.062,1 (active)
